Source: PubChem (National Center for Advancing Translational Sciences (NCATS))
Only some compounds are listed: those with a hit (about 21% of all), similar ones and a draw of the others.
NS1 function inh – blocks influenza NS1 protein function. Potency, µM (series often up to 46.1 µM), without a hit: top-dose activity, positive = more growth. 270,000 compounds, 0.4% hits; calls by dose curve; further: potency means the concentration at half of the fitted maximal effect; actives are rising curves; nearly all actives have a fitted effect of over 50% in size
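S. cerevisiae expressing influenza A NS1, grown in glucose, washed, then diluted 1:100 into pH 6.0 -URA galactose medium with 23 nl compound. Growth recovery read as OD600; NS1-free strain serves as control.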
Pf growth 48h – inhibits P. falciparum growth in the first generation, 48 h. P. falciparum luciferase growth in erythrocytes, 48 h. Potency, µM (doses to about 28.7 µM), without a hit: at the top dose activity change, negative = inhibition, usual class: inhibitors. 310,000 compounds, 5.9% hits. AID 504832; further: potency means the concentration at half of the fitted maximal effect; on the % scale 0 is the no-effect control and ±100 the full control effect
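Luciferase-expressing parasites in RBCs, 2% Hct / 0.1% parasitemia final; RPMI 1640 + 0.5% Albumax; 37 C, 5% CO2, one generation; luminescence read-out, lower signal = inhibition.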
CHX counter – counter-screen hit for Shiga toxin inhibitors, cycloheximide; cell reporter, cycloheximide protein synthesis inhibition counterscreen; max response, %; 300,000 compounds, 12% hits; AID 2314; in the data active means max response mostly above about 13%, no sharp cut-off; inactive means mostly below about 14%; further: read at 38.3 µM for the half of the compounds with a filed dose; 0% is about no effect
Pf growth 96h – P. falciparum growth inhibition at 96 hour, primary screen for plastid delayed-death inhibitors. P. falciparum luciferase reporter growth, 96 h. Potency, µM (titrated, usually from 28.7 µM), without a hit: top-dose activity change, negative = inhibition, hits mostly inhibitors. 320,000 compounds, 6.9% hits. AID 504834; further: potency means the concentration at half of the fitted maximal effect; on the % scale 0 is the no-effect control and ±100 the full control effect
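Plates of compound plus infected erythrocytes (2% hematocrit, 0.05% parasitemia final) incubate 96 hours, 37 C, 5% CO2. Detection reagent added; reduced luminescence from the parasites' luciferase reporter flags inhibition.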
Shiga toxin inh – Shiga toxin inhibition. Vero cells, Shiga toxin protein synthesis inhibition reporter. inhibition, % at 38.7 µM. 290,000 compounds, 9.2% hits; in the data active means inhibition mostly above about 28%, no sharp cut-off; inactive means mostly below about 43%; further: 0% is about no effect
* marks the source's active call; other numbers are inactive results; i = inactive; ? = inconclusive; . = no result given; [ ] = remark or other dose. Unless noted, the call rests on the fitted dose curve; in most records, active means well fitted inhibition curve with a large enough effect; inconclusive means small, poorly fitted or top-dose-only effect, or another doubt; inactive means no such curve, though single readings can be large or run the other way.

SMILES | NS1 function inh | Pf growth 48h | CHX counter | Pf growth 96h | Shiga toxin inh
Cc1cc(C)cc(NC(=O)C(=O)NCC2CCCO2)c1 (stereo not given) | -7% | 68% | 25* | 3%[5.75 µM] | 32
O=C(Cn1ncc(Cl)c(Cl)c1=O)NCC1CCCCC1 | 19% | -18% | 30* | -3% | -8
O=C(c1ccc(CSc2ccc(Cl)cc2)cc1)N1CCCC1 | . | 4%[5.75 µM] | 23 | 3% | 61*
CN1CCN(c2ccc(CNS(=O)(=O)Cc3cccc(C(F)(F)F)c3)cc2)CC1 | 0% | -26% | -2 | -22% | -9
CCCCCCCCOC(=O)CCn1[nH]c(=O)c2ccccc2c1=O | -147% | ? | -4 | 10µM* | -9
O=C(NCc1cccnc1)c1ccc(Br)s1 | -3% | 79% | -2 | 40% | -5
CCCC[C@H](O)c1ccccc1 | . | 1% | . | ? | .
CCSc1nnc(NC(=O)c2c(-c3ccccc3Cl)noc2C)s1 | ? | . | 5 | 5.9µM* | 71
Cc1cc2ccccn2c1C(=O)Nc1cccc(Cl)c1 | . | 51% | 53* | 42% | 75*
COc1ccccc1NC(=O)Cn1nnc(C(=O)Nc2ccccc2)c1N | 5% | 32% | 11 | ? | 12
COc1cccc(NC(=O)CN(C)C(=O)c2ccc(S(=O)(=O)Nc3ccccc3F)cc2)c1 | . | ? | . | 2% | .
COC(=O)c1ccc(CSc2nnc(N)s2)cc1 | -13% | 58% | 21* | 36% | 73
O=C(O)c1cccc(NC(=O)c2ccc3c(c2)C(=O)N(CC2CCCO2)C3=O)c1 (stereo not given) | 4% | . | 1 | 5% | -4
Cc1cc(NC(=O)c2ccc3c(c2)C(=O)N(c2cccc(C)c2C)C3=O)no1 | 6% | 21% | -3 | ? | -10
Cc1cccn2c(NC(=O)c3ccccc3F)c(-c3ccccc3)nc12 | 1% | 3% | 2 | 7% | -5
Cc1cc(Oc2ccc(=O)n(C)n2)nc(SCc2ccccc2)n1 | . | -10% | 1 | 0% | -20
Cc1cc(=O)n2c(nc3ccccc32)[nH]1 | 7% | ? | -3 | ? | 12
C/C(=N\Nc1nc2ccccc2s1)c1cccs1 | ? | 203% | 89* | 84% | 73*
CSCCC(NC(=O)c1ccccc1)C(=O)NCCCn1nc(C)cc1C (stereo not given) | . | 12% | . | -9% | .
COc1cc2c(cc1OC)C(c1cc3ccccc3oc1=O)=NC(C)(C)C2 | -5% | 8.3µM* | 5 | 141% | -7
COc1ccc(OC)c2c(N3CC(C)OC(C)C3)cc(C(F)(F)F)nc12 (stereo not given) | -3% | 112% | 21* | 0% | 78*
COc1cc(/C(C#N)=C/c2ccccc2)c([N+](=O)[O-])cc1OC | 0%[9.22 µM] | -21% | -3 | 7% | -7
O=C(Nc1ccc2c(c1)OCO2)C1CCCCN1S(=O)(=O)c1ccc(F)cc1 (stereo not given) | 15% | -1% | 20 | 9.3µM* | 28
NC(=O)N/N=C/c1sc(=O)n(-c2ccccc2)c1Cl | 1% | 28% | 16* | 25% | 47
CCOc1ccc(NC(=O)C(C)Oc2ccccc2C(=O)Nc2cccc(Cl)c2Cl)cc1 (stereo not given) | 7% | -14% | -3 | ? | -13
SMILES | NS1 function inh | Pf growth 48h | CHX counter | Pf growth 96h | Shiga toxin inh
CCc1ccc(NCCC(=O)c2ccc(Cl)cc2)cc1 | -4% | 2% | -1 | 57% | -6
COc1ccc2[nH]c(C(=O)N/N=C/c3ccccc3OC)cc2c1 | -3% | . | 11 | ? | 27
CCOc1cccc(C2/C(=C(/O)c3ccc4c(c3)CC(C)O4)C(=O)C(=O)N2CCN2CCOCC2)c1 (stereo not given) | 4% | 1% | -2 | -8% | -7
O=C(C[N+]1(CC#Cc2ccccc2)CCCCC1)c1ccccc1 | . | 9.3µM* | 3 | ? | 13
Cc1nn2c(N)c(-c3ccccc3)cnc2c1-c1ccc(Cl)cc1 | 1% | -12%[0.00184 µM] | 38* | -21% | 112*
C=CCOC(=O)C1=C(C)NC(SCC(=O)NC(=O)OCC)=C(C#N)C1c1cccnc1 (stereo not given) | 3% | 10µM* | -1 | 4% | -7
Cc1ccc(O)c(-c2cc(-c3ccccc3F)[nH]n2)c1 | 1% | ? | 35* | . | 104*
CCN(C(=O)c1cc(S(=O)(=O)N2CCOCC2)cn1C)c1cccc(C)c1 | -2% | 2% | 1 | ? | -4
COc1cccc(C2C(C(=O)Nc3ccccc3)=C(C)N=c3s/c(=C/c4ccc(OCC(=O)O)cc4)c(=O)n32)c1 (stereo not given) | ? | 7.4µM* | -5 | 1.2µM* | -13
COc1cccc(C(C(=O)NC2CCCC2)N(C(=O)CNC(=O)c2ccco2)c2cccnc2)c1 (stereo not given) | 9% | -1% | -1 | 16% | -8
CCNC(=S)NNc1nc(N2CCCCC2)nc(N2CCOCC2)n1 | . | -15% | 10 | ? | -3
